Experimental data taken from PubChem BioAssay (NCATS).
Several values for one entry are separate records, joined by “and”; a condition that tells them apart may be missing. Equal values may be shown once. Unmarked numbers belong to inactive results. Results filed as inconclusive are left out. Entries that show only a call come without a potency. Activity calls are given as the source filed them. Unless noted, calls follow the shape of the dose curve; as a rule, active = well fitted curve in the direction sought with a large enough effect; inconclusive = small, poorly fitted or top-dose-only effect, or another doubt; inactive = no such curve, though single readings can be large; an effect the other way counts as inactive or inconclusive.

Assays:
[1] = Cell Viability - HUV-EC-C (AID 542);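 also: cells exposed to compound for 40 hours; nearly all actives have a fitted effect of over 35% in size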; also: potency is read from the fitted curve at half-maximal effect
Procedure, shortened: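 Luminescent ATP read-out (CellTiter-Glo, 20 min room temperature) after 40 hr compound treatment of HUV-EC-C cells at 37 °C. Concentration-response data fitted with the standard Hill equation to give AC50; tamoxifen and doxorubicin served as positive controls.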

[2] = Cellular Toxicity (caspase-3) H-4-II-E (AID 663); details: Potency: caspase-3 activation;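 also: cells exposed to compound for 16 hr before readout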
Procedure, shortened: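 Caspase 3/7 activation measured in H-4-II-E cells in complete culture medium after 16 hr treatment at 37 °C, using luciferase-coupled substrate readout; AC50 values come from Hill-equation fits of normalized concentration-response data.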

[3] = Cellular Toxicity (caspase-3) N2a (AID 665);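 also: compound exposure lasted 16 h at 37 °C before readout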
Procedure, shortened: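 Luminescent Caspase-Glo 3/7 readout in N2a mouse neuroblastoma cells after 16 h compound exposure at 37 °C. Signal scaled to DMSO (basal) and 10 uM staurosporine (100%). Concentration-response fitted with Hill equation for AC50.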

[4] = Cellular Toxicity (caspase-3) NIH 3T3 (AID 666)
Procedure, shortened: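 NIH 3T3, 1000 cells/well, 5 hr settle then 16 hr compound at 37°C; Caspase-Glo 3/7, 20 min RT, luminescence. DMSO = basal, 100 uM tamoxifen = 100%. Hill-equation AC50, qHTS.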

[5] = MultiTox-Fluor Cytotoxicity Assay - LYMP1-003 - Live Cells (AID 962);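 also: cytotoxic hits lower the live-cell protease signal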
Procedure, shortened: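 Readout: live-cell fluorescence (Ex/Em=405/510) from GF-AFC cleavage after 60 min MultiTox-Fluor reagent at room temperature. Lymphoblastoid LYMP1-003 cells, 16 hr compound treatment, 37 C. Concentration-response fitted to standard Hill equation for AC50.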

[6] = Cell Viability - LYMP2-003 (AID 965);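 also: cells exposed to compounds for 24 h before reading; nearly all actives have a fitted effect of over 50% in size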
Procedure, shortened: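 CellTiter-Glo luminescence quantified ATP loss after 24 h compound treatment of LYMP2-003 lymphoblastoid cells at 37 C. Titration series were fitted with the standard Hill equation to give AC50.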

[7] = target: Estrogen receptor (Homo sapiens) (UniProt P03372); experiment: qHTS assay for small molecule antagonists of estrogen receptor alpha signaling (AID 588513; active = well fitted curve in the direction sought with a large enough effect in the signal ratio, with a control signal flat, not every such curve was filed as active; the % refers to the signal ratio)
Procedure, shortened: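 Antagonist mode: inhibition of 0.5 nM 17-beta-estradiol-driven beta-lactamase reporter in HEK 293 ER-alpha-UAS-bla cells, 18 h at 37C, CCF4 readout after 2 h at RT. Normalised to estradiol and DMSO; titration fitted to Hill.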

[8] = target: Estrogen receptor (Homo sapiens) (UniProt P03372); experiment: qHTS assay for small molecule agonists of estrogen receptor alpha signaling (AID 588514; calls by dose curve; also: nearly all actives have a fitted effect of over 70% in size)
Procedure, shortened: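 Read-out: CCF4 fluorescence from a beta-lactamase reporter in ER-alpha-UAS-bla HEK 293 cells after 18 hrs of compound exposure at 37 C. Normalized to 20 nM 17-beta-estradiol (100%) and DMSO (0%).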

[9] = target: Vitamin D3 receptor (Homo sapiens) (UniProt P11473); experiment: qHTS assay for small molecule antagonists of vitamin D receptor signaling (AID 588541; calls by dose curve;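 also: receptor activated by calcitriol during compound treatment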)
Procedure, shortened: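 VDR-UAS-bla HEK293T cells (2000/well, 2% charcoal-stripped FBS) were treated with titrated compounds plus 1-alpha,25-dihydroxyvitamin D3 (50 nM or 3 nM final) for 16 h at 37 C. CCF4 beta-lactamase fluorescence was read; Hill fits gave IC50.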

[10] = target: Nuclear receptor ROR-gamma (Homo sapiens) (UniProt P51449); experiment: qHTS assay for small molecule antagonists of the retinoid-related orphan receptor gamma (ROR-gamma) signaling pathway (AID 651802); also: nearly all actives have a fitted effect of over 60% in size; also: potency is read from the fitted curve at half-maximal effect
Procedure, shortened: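 Luciferase read-out: ONE-Glo luminescence after 30 min at room temperature, following 16hr doxycycline induction at 37C, 5% CO2 of CHO cells with TET-inducible ROR and RORE-LUC reporter; decreased luminescence = reduced reporter activity.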

[11] = qHTS assay for small molecule activators of the human pregnane X receptor (PXR) signaling pathway (AID 720659; call rule not given here)
[12] = Cell Viability - NIH 3T3 (AID 541); details: NIH 3T3 cell viability, qHTS; activity change, negative = cytotoxicity: at 92.2 µM (top of the series);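 also: cells exposed to compound for 40 hours; nearly all actives have a fitted effect of over 25% in size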; also: potency is read from the fitted curve at half-maximal effect
Procedure, shortened: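 qHTS format; 40 hr compound exposure, 37 °C; CellTiter-Glo luminescence (cellular ATP) read-out after 20 min at RT. Decrease in ATP = cytotoxicity; AC50 from standard Hill fit.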

[13] = Cellular Toxicity (caspase-3) HUV-EC-C (AID 656)
Procedure, shortened: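 Luminescent Caspase-Glo 3/7 readout after 16 h, 37 °C compound exposure of HUV-EC-C endothelial cells, 1000 per well, complete medium. AC50 derived by Hill fitting, with DMSO as baseline and 100 uM tamoxifen as full activation.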

[14] = target: Cytochrome P450 3A4 (Homo sapiens) (UniProt P08684); experiment: qHTS Assay for Inhibitors and Substrates of Cytochrome P450 3A4 (AID 884); also: nearly all actives have a fitted effect of over 50% in size; also: potency is read from the fitted curve at half-maximal effect
Procedure, shortened: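 Luminescent readout of luciferin produced by CYP3A4 (20 nM) dealkylation of Luciferin-PPXE, 25 uM (its KM). NADPH-driven reaction ran 60 min at RT after 10 min compound preincubation; data scaled to 57 uM ketoconazole as 100% inhibition.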

[15] = qHTS assay for small molecule agonists of the antioxidant response element (ARE) signaling pathway (AID 651741; active = well fitted activation curve with a large enough effect in the signal ratio; the % refers to the signal ratio; also: potency is read from the fitted curve at half-maximal effect)
Procedure, shortened: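 Beta-lactamase reporter expression driven by the antioxidant response element in HepG2 cells was detected by fluorescence with LiveBLAzer B/G FRET substrate (2 h, room temperature) following 16 h compound treatment at 37 C.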

[16] = qHTS assay for small molecule agonists of the antioxidant response element (ARE) signaling pathway measured by Nrf2-dependant transcriptional activity - cell viability counter screen (AID 720653; active = well fitted curve in the direction sought with a large enough effect in the repeat runs; an effect the other way counts as inactive or inconclusive); details: ARE-bla HepG2 viability, CellTiter-Glo ATP luminescence, 16 h; max response: active compounds read low
Procedure, shortened: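 ARE-bla HepG2 cells (2,000/well) rested 5 hrs at 37C/5% CO2, then exposed to compounds in DMSO for 16 hrs. Viability was read in the same wells as intracellular ATP by luminescence, 30 min at room temperature after reagent addition.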

[17] = qHTS assay for cell viability of HEK293 cells (AID 743288); details: ATP luminescence (CellTiter-Glo), 18 h; max response: active compounds read low; also: nearly all actives have a fitted effect of over 50% in size
Procedure, shortened: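 Readout is luciferase-coupled ATP content (CellTiter-Glo luminescence, 30 min room temperature) as a measure of metabolically competent cells. Parental HEK293 cells were plated 5 h or more before compound addition, then treated 18 h at 37 C.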

[18] = MultiTox-Fluor Cytotoxicity Assay - LYMP1-003 - Dead Cells (AID 961); also: nearly all actives have a fitted effect of over 70% in size; also: potency is read from the fitted curve at half-maximal effect
Procedure, shortened: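 Dead-cell protease release, detected as bis-AAF-R110 fluorescence at 485/520 nm, was measured in LYMP1-003 cells after 16 h compound treatment at 37 C. AC50 values came from Hill-modeled qHTS curves normalized to DMSO (0%) and 15 uM tetraoctylammonium bromide (100%).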

[19] = qHTS assay for small molecule activators of the nuclear factor-kappa B (NF-kB) signaling pathway (AID 651749; active = well fitted activation curve with a large enough effect in the signal ratio; the % refers to the signal ratio); details: NF-kB-bla ME-180 cells, beta-lactamase FRET ratio, 16 h; active compounds read high
Procedure, shortened: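 Beta-lactamase reporter expression, controlled by NF-kB response elements in ME-180 cells, was quantified fluorometrically via FRET disruption; cells at 2,000/well had been incubated with 23 nL test compound for 16 hr.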

[20] = target: Glucocorticoid receptor (Homo sapiens) (UniProt P04150); experiment: qHTS assay for small molecule antagonists of glucocorticoid receptor signaling (AID 588533; active = well fitted inhibition curve with a large enough effect in the signal ratio, with a control signal flat, not every such curve was filed as active; the % refers to the signal ratio;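 also: cells stimulated with 2 nM dexamethasone as agonist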)
Procedure, shortened: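 Antagonist-mode qHTS: compound titrations added to GRE-bla HeLa cells, then dexamethasone 2 nM final; 18 h, 37 C. CCF4 FRET fluorescence normalized to dexamethasone and DMSO; IC50 from Hill fit.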

Nuclear receptor ROR-gamma (Homo sapiens), sequence (P51449 whole entry, looked up): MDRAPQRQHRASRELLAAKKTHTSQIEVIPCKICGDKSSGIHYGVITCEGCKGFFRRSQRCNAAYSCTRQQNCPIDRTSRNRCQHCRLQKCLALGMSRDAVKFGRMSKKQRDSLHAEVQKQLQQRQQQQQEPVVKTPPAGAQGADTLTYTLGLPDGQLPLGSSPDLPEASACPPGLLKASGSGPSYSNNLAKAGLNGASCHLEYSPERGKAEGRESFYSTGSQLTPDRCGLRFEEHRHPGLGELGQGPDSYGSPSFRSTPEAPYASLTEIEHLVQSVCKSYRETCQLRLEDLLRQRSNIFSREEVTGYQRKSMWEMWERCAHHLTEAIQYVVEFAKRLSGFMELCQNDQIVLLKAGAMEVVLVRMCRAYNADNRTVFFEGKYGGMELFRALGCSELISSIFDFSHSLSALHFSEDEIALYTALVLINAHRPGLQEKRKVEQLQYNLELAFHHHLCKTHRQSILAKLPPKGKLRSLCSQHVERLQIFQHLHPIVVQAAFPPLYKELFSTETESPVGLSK
Cytochrome P450 3A4 (Homo sapiens), sequence (P08684 whole entry, looked up): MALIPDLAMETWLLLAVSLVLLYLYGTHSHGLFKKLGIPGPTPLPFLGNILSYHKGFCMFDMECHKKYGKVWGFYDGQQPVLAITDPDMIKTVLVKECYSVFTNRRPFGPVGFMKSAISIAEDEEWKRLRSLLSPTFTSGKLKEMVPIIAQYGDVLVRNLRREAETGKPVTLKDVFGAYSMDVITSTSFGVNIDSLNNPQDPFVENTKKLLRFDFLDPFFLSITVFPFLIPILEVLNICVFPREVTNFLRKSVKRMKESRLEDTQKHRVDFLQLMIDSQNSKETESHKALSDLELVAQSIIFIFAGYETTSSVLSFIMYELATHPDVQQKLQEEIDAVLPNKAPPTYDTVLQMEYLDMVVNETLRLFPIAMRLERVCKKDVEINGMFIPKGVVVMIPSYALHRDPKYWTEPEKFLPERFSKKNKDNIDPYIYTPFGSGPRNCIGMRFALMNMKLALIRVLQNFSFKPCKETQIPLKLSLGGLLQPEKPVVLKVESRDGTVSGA
Estrogen receptor (Homo sapiens), sequence (P03372 whole entry, looked up): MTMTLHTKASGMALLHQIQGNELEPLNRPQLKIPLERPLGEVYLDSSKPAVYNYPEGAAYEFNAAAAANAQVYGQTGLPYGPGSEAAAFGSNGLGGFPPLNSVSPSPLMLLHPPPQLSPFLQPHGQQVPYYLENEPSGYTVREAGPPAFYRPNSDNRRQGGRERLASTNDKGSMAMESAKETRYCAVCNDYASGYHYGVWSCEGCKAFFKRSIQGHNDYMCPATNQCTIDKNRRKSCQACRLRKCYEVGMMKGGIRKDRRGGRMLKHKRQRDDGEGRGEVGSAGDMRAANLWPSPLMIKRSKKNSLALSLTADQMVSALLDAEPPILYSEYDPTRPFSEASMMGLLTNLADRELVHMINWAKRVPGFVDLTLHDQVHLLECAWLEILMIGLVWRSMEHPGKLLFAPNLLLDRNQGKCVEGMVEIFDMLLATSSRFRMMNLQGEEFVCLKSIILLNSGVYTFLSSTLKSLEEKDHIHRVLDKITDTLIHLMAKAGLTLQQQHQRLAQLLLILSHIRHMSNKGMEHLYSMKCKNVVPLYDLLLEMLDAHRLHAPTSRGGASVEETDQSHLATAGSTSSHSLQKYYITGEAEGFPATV
Vitamin D3 receptor (Homo sapiens), sequence (P11473 whole entry, looked up): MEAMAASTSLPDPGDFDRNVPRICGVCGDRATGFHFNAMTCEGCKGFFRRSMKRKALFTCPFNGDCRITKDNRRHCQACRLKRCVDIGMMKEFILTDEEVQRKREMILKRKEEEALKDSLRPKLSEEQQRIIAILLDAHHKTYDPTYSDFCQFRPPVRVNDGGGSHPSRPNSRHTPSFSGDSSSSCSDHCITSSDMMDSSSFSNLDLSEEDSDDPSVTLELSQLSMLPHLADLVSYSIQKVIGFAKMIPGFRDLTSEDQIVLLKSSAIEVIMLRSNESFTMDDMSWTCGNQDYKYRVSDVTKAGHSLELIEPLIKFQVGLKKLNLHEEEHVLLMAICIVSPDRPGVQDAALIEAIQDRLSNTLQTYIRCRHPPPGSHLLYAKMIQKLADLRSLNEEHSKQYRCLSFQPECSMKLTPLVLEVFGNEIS
Glucocorticoid receptor (Homo sapiens), sequence (P04150 whole entry, looked up): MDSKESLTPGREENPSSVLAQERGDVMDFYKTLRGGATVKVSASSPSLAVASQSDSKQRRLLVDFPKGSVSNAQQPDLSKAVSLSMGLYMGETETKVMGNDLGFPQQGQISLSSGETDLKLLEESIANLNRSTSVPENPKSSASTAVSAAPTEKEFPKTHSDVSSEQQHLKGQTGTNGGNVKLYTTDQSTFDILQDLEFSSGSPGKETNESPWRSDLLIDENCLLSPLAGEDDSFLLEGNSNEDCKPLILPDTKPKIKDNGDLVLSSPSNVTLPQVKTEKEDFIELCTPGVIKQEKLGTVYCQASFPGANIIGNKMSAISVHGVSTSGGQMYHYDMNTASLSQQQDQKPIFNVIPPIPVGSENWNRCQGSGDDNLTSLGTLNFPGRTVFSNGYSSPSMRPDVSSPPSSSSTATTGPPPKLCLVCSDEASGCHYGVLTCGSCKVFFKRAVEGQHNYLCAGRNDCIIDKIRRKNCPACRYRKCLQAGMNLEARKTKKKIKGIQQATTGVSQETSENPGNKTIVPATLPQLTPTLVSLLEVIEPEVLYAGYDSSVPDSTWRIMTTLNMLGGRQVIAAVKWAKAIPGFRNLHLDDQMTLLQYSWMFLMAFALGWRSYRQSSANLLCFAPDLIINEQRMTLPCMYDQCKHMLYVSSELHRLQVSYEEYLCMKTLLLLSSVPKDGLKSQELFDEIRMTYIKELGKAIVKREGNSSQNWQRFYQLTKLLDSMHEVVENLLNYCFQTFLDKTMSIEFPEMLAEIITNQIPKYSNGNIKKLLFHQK

Cc1cc(-c2ccc(N=Nc3cc(S(=O)(=O)O)c4ccccc4c3N)c(C)c2)ccc1N=Nc1cc(S(=O)(=O)O)c2ccccc2c1N
Potency [1]: 25.1 µM (active) | Potency [2]: inactive | outcome [3]: inactive | outcome [4]: inactive | Potency [5]: inactive | Potency [6]: inactive | outcome [7]: inactive | Potency [8]: inactive | Potency [9]: inactive | Potency [10]: inactive | outcome [11]: inactive

Oc1ccc(O)c2c(O)cccc12
activity change, negative = cytotoxicity [12]: -29% | Potency [1]: inactive | Potency [13]: inactive | outcome [3]: inactive | outcome [4]: inactive | Potency [14]: inactive | outcome [7]: inactive | Potency [8]: inactive | Potency [15]: 42.2 µM (active) | Potency [10]: 66.8 µM (active) | max response [16]: -23% | max response [17]: -5% | outcome [11]: inactive

CCN(CC)c1ccc2c(C)cc(=O)oc2c1
Potency [2]: inactive | Potency [5]: inactive | Potency [6]: inactive | outcome [7]: inactive | Potency [15]: 37.6 µM (active) | Potency [10]: inactive | max response [16]: -2.1% | max response [17]: -1.15%

S=C(NC1CCCCC1)NC1CCCCC1
Potency [13]: inactive | outcome [3]: inactive | outcome [4]: inactive | Potency [18]: inactive | Potency [5]: inactive | Potency [6]: inactive | outcome [7]: inactive | Potency [8]: inactive | Potency [9]: inactive | Potency [15]: 66.8 µM (active) | activation [19]: -0.887% | Potency [10]: inactive | max response [17]: -15.2%

O=C=Nc1ccc(Cl)c(Cl)c1
activity change, negative = cytotoxicity [12]: -122% (active) | Potency [13]: inactive | Potency [14]: inactive | Potency [6]: inactive | outcome [7]: inactive | Potency [8]: inactive | Potency [9]: inactive | Potency [15]: 75 µM (active) | activation [19]: 7.4% | Potency [10]: 33.5 µM (active) | max response [16]: -6.45% | outcome [11]: inactive

c1ccc(Nc2cccc3ccccc23)cc1
activity change, negative = cytotoxicity [12]: -22.5% | Potency [13]: inactive | Potency [2]: inactive | outcome [3]: inactive | outcome [4]: inactive | Potency [18]: inactive | Potency [5]: inactive | Potency [6]: inactive | Potency [10]: inactive | max response [16]: -11.3% and -26.9% | max response [17]: -6.95% and -18%

Nc1ccc(N)c(Cl)c1
Potency [12]: 31.6 µM (active) | Potency [13]: inactive | Potency [2]: inactive | outcome [3]: inactive | outcome [4]: inactive | Potency [14]: 10 µM (active) | Potency [18]: inactive | Potency [6]: inactive | Potency [8]: inactive | Potency [9]: inactive | Potency [15]: 23.7 µM (active) | Potency [10]: inactive | max response [16]: 24% | max response [17]: -4.85% | outcome [11]: inactive

CCCCC(CC)COP(=O)(OCC(CC)CCCC)OCC(CC)CCCC (centres undefined)
Potency [1]: inactive | Potency [18]: inactive | Potency [20]: inactive | Potency [9]: inactive | activation [19]: -0.649% | Potency [10]: inactive | outcome [11]: inactive

Cc1ccc(O)c(N)c1
activity change, negative = cytotoxicity [12]: -124% (active) | Potency [1]: inactive | outcome [3]: inactive | Potency [14]: inactive | Potency [18]: inactive | Potency [5]: inactive | Potency [8]: inactive | Potency [15]: 16.8 µM (active) | max response [16]: -26.2% | max response [17]: -7.01%

O=[N+]([O-])c1cc(Cl)c(Cl)c(Cl)c1Cl
Potency [12]: 7.94 µM (active) | Potency [1]: inactive | Potency [2]: inactive | Potency [14]: inactive | Potency [18]: 50.1 µM (active) | Potency [6]: inactive | Potency [9]: inactive | Potency [15]: 29.8 µM (active) | activation [19]: -0.62% | Potency [10]: 33.5 µM (active) | outcome [11]: inactive

Nc1ccc2c(c1)C(=O)c1ccccc1C2=O
Potency [1]: 31.6 µM (active) | Potency [13]: inactive | outcome [3]: inactive | Potency [14]: 2.51 µM (active) | Potency [18]: inactive | Potency [5]: inactive | Potency [6]: inactive | outcome [7]: inactive | Potency [20]: inactive | Potency [15]: 10.6 µM (active) and 48.6 µM (active) | activation [19]: 1.2% and -1.21% | Potency [10]: inactive | max response [16]: -14.7% and -7.62%
